Screens as filed in PubChem.
This is a sample that favours compounds with a hit; in the whole collection about 4% have one here.
RAD52 anneal inh – RAD52 DNA annealing inhibitors, primary screen, biochemical, FRET, single point, set 2 | DNA repair protein RAD52 homolog (Homo sapiens), P43351 | 360,000 tested, 0.46% active | recombinant RAD52 DNA annealing, FRET fluorescence | inhibition, % at 18.7 µM | AID 651710, 2012;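 active = every replicate showing at least 50% inhibition; inconclusive = mean inhibition at least 50% but not in every replicate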
MLL AF4-AF9 inh – inhibitors of AF4 peptide binding to AF9, primary screen, biochemical, AlphaScreen, biotin-AF4 peptide, FLAG-AF9, single point; 350,000 tested, 0.47% active; inhibition, % at 10 µM; AID 651704, 2012; Protein AF-9 (Homo sapiens), P42568;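 active = every replicate reaching a set inhibition limit, whatever the replicate mean, cut at about 25% in these data; inconclusive = mean inhibition reaches that limit but some replicates miss it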
FGF22 binding – binders of human FGF22 protein, primary screen, FGF22 synaptogenesis inhibitor project, biophysical, thermal shift, single point; recombinant FGF22 thermal shift, SYPRO orange fluorescence; percent of sucrose octasulfate shift, DMSO zero; activity (Tm shift, normalised), % at 9.99 µM; 340,000 tested, 1.5% active; AID 651658, 2012;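 active = mean Tm shift, scaled 0 neutral to 100 positive control, at about 1.3% or above, every replicate too, limit read from the data; inconclusive = no clear call, values can overlap the other calls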
DENV2 CPE rescue – inhibitors of DENV2 cytopathic effect, primary screen, cell-based, plate reader, single concentration; DENV2-infected cells, cytopathic effect rescue; CPE inhibition, % at 9.99 µM; 350,000 tested, 1.7% active; AID 651640, 2012; in the data active = CPE inhibition above about 20%, passing the limit was not always enough; inconclusive = no clear call, values can overlap the other calls; tested in BHK-21 cells
ERAP1 inh – human ERAP1 aminopeptidase inhibitors, primary screen, biochemical, single point, plate reader. AID 652197, 2013. Endoplasmic reticulum aminopeptidase 1 (Homo sapiens), Q9NZ08. recombinant ERAP1, Leu-AMC fluorescence, 60 min. inhibition, % at 10.7 µM. 340,000 tested, 0.15% active;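 active = mean replicate inhibition of at least 30%, or all replicates individually reaching that 30% level; inactive = mean below 30% and not every replicate reaching it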
Target sequence (Q9NZ08 whole entry, looked up): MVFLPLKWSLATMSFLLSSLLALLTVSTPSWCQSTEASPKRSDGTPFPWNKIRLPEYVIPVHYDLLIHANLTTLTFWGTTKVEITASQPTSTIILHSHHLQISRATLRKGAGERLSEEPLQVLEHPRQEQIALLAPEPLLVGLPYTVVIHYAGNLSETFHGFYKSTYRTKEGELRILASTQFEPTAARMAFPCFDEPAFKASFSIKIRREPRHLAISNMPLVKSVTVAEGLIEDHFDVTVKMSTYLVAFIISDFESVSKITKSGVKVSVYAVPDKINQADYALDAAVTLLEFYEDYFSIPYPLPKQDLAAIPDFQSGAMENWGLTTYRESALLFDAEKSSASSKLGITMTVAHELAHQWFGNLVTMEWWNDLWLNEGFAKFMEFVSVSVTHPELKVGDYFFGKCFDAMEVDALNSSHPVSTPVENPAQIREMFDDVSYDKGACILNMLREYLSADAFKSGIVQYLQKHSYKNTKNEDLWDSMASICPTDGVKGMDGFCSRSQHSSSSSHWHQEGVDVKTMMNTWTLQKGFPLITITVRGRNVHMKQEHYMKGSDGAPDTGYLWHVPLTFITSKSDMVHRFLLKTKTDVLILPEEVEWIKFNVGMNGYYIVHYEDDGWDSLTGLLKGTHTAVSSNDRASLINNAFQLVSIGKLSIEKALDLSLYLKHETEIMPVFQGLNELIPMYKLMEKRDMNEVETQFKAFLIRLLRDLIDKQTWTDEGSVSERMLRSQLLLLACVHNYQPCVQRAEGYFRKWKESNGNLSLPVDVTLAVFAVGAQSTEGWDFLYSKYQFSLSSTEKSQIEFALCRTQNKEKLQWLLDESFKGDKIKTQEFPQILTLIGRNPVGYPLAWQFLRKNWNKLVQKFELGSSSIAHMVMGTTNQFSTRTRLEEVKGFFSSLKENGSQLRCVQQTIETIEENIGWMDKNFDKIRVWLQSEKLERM
Hits are given with their value; . = inactive; ? = inconclusive; / = not tested or not shown.

SMILES	RAD52 anneal inh	MLL AF4-AF9 inh	FGF22 binding	DENV2 CPE rescue	ERAP1 inh
N#Cc1cccc(-c2ccc(C3[C@H]4CNC[C@@H]3N4C(=O)Nc3ccc(Cl)cc3)cc2)c1 (stereo not given in full)	.	.	/	.	.
C[C@@H]1CN([C@H](C)CO)C(=O)c2cc(NC(=O)Nc3ccc(C(F)(F)F)cc3)ccc2O[C@@H](C)CCCCO[C@H]1CN(C)S(=O)(=O)c1cn(C)cn1	/	/	.	?	/
COc1cccc(NC(=O)N2CC(=O)N3[C@H](CO)[C@H](c4ccc(C#CC5CCCC5)cc4)[C@@H]3C2)c1	.	.	/	.	.
Cc1cc(=O)oc2cc(OCC(=O)N3CCCC3)ccc12	.	.	.	.	.
C[C@@H]1CN([C@@H](C)CO)C(=O)CCCn2cc(nn2)CO[C@@H]1CN(C)S(=O)(=O)c1ccc2c(c1)OCCCO2	.	.	.	?	.
C[C@H]1CN([C@@H](C)CO)C(=O)CCCn2cc(nn2)CO[C@H]1CN(C)S(=O)(=O)c1ccc2c(c1)OCCCO2	.	.	.	31	.
C[C@H]1CN([C@@H](C)CO)S(=O)(=O)c2ccc(C#CC3(O)CCCC3)cc2O[C@@H]1CN(C)C(=O)Cc1ccncc1	.	.	.	.	/
CO[C@@H](CN(C)S(=O)(=O)c1cn(C)cn1)[C@@H](C)CN(C(=O)Nc1ccc(F)cc1)[C@@H](C)CO	.	.	.	23	.
C(=N\Nc1nc2ccccc2[nH]1)/C1CCCCC1	.	25.7	.	.	.
Cc1ccc(N(C)C(=O)N2CCN(S(=O)(=O)c3ccc(C)cc3)CC2)cc1	.	.	.	58.8	.
COC(=O)c1ccc(/C=N/Nc2nc(N3CCCCC3)nc(N3CCCCC3)n2)cc1	.	.	43.5	.	.
C[C@H](CO)N1C[C@H](C)[C@H](CN(C)C(=O)Nc2ccc(C(F)(F)F)cc2)OCCCC[C@H](C)Oc2ccc(NS(=O)(=O)c3ccc(F)cc3)cc2C1=O	.	.	.	82	.
O=C(NCCCCNC(=O)C(F)(F)F)C(F)(F)F	.	25.5	.	.	.
CCOCCCNC(=O)Cn1nc(-c2ccccc2)ccc1=O	.	50.8	.	.	.
CC(C)c1ccc(NC(=O)COc2ccccn2)cc1	.	.	43.2	.	.
CO[C@@H]1CN(C)C(=O)c2ccc(NS(=O)(=O)c3ccc(-c4ccccc4)cc3)cc2OC[C@H](C)NC[C@@H]1C	.	.	.	.	.
O=C1CCCn2cc(nn2)COC[C@H](Cc2ccccc2)N1	.	.	.	.	.
C[C@@H]1CN([C@H](C)CO)C(=O)c2cccc(NS(=O)(=O)c3cn(C)cn3)c2O[C@@H]1CN(C)C(=O)Nc1ccc(F)cc1	.	.	.	.	.
OC[C@@H]1[C@@H](c2ccc(-c3ccccc3F)cc2)[C@H]2CN(Cc3cncnc3)CCCCN12	.	.	.	68.3	.
CCC1(c2ccccc2)NC(=O)N(CC(=O)Nc2ccccc2N2CCCCC2)C1=O (stereo not given)	.	.	.	.	.
C[C@@H]1CCCCO[C@H](CN(C)C(=O)Nc2ccc(F)cc2)[C@H](C)CN([C@@H](C)CO)C(=O)c2cc(NC(=O)Nc3ccc(C(F)(F)F)cc3)ccc2O1	.	.	1.3	.	.
O=C(CN1C(=O)C(=O)c2ccccc21)OCN1C(=O)c2ccccc2C1=O	.	.	43	.	.
Nc1ncc(-n2cncn2)c(-c2ccccc2)n1	.	.	43	/	.
CC(=O)NC[C@@H]1[C@@H](c2ccc(-c3ccccc3F)cc2)[C@H](CO)N1C(C)=O	.	.	.	.	.
COc1ccccc1S(=O)(=O)N[C@H]1C=C[C@H](CC(=O)NCc2cccc(F)c2)O[C@H]1CO	.	.	.	28	.
SMILES	RAD52 anneal inh	MLL AF4-AF9 inh	FGF22 binding	DENV2 CPE rescue	ERAP1 inh
O=C(C[C@@H]1CC[C@@H]2[C@H](COC[C@@H](O)CN2C(=O)c2cccnc2)O1)Nc1ccc(-c2ccccc2)cc1	/	/	.	.	/
C[C@H](NC(=O)[C@@H]1CCCN1C(=O)OC(C)(C)C)c1ccccc1	.	.	.	76.0	/
CCOc1ccc(NC(=O)CSc2nc(N)c(-c3ccccc3)c(=O)[nH]2)cc1	.	.	.	.	.
C[C@H](CO)N1C[C@H](C)[C@H](CN(C)C(=O)Nc2ccc(F)cc2)OCCCC[C@H](C)Oc2ccc(NC(=O)Nc3ccc(C(F)(F)F)cc3)cc2C1=O	.	.	1.3	.	.
CC1(C)OC2CCN3C(C(O)COS3(=O)=O)C2O1 (stereo not given)	.	.	.	131	.
O=C(Nc1ccc(Oc2ccc(Cl)cc2)c(Cl)c1)c1cc(I)cc(I)c1O	.	.	.	42.8	.
Cc1ccc(CNC(=O)[C@H](C)N2C(=O)N3CCc4c([nH]c5ccccc45)[C@@]3(C)C2=O)cc1	.	.	.	35.4	.
Cc1noc(C)c1NC(=O)Nc1ccc2c(c1)C(=O)N([C@@H](C)CO)C[C@H](C)[C@@H](CN(C)S(=O)(=O)c1ccccc1)OCCCC[C@@H](C)O2	.	.	/	.	.
CCOC(=O)Cn1c(COc2ccccc2OC)[n+](C)c2ccccc21	.	.	.	.	.
O=C(Cc1ccncc1)NCC[C@@H]1CC[C@@H](NC(=O)C2CC2)[C@@H](CO)O1	.	.	.	.	.
COc1ccc2c3c([nH]c2c1)[C@H](CO)N(C)CC31CN(C(=O)c2cccnc2)C1	.	.	.	.	.
COc1ccc(NC(=O)N2CCCCN3[C@H](CO)[C@@H](c4ccc(-c5ccccc5C)cc4)[C@@H]3C2)cc1	.	.	.	.	.
COc1ccc(S(=O)(=O)N[C@H]2C=C[C@H](CC(=O)NCCc3ccccc3)O[C@@H]2CO)cc1	.	.	.	.	.
O=C(C1=C[C@H](c2ccccc2)C[C@H](OCc2ccc(CO)cc2)O1)N1CCCC1	.	.	.	.	.
NCC[C@H]1CC[C@H](NC(=O)C2CC2)[C@H](CO)O1	.	.	/	.	.
COCCNC(=S)Nc1ccc2nc(N3CCOCC3)cc(C)c2c1	.	.	.	.	.
CCN(C(=O)COC(=O)c1ccccc1Cc1ccccc1)C1CCS(=O)(=O)C1 (stereo not given)	.	.	.	.	.
Cc1ccc2nc(Cl)c(C#N)cc2c1	.	.	43	.	.
CCN(CC)C(=O)CN1C(=O)NC2(CCc3ccccc3C2)C1=O (stereo not given)	.	.	.	.	.
COc1ccc(Cl)cc1NC(=O)C(OC)c1ccccc1 (stereo not given)	.	.	.	.	.
CCOc1ccccc1C=C1SC(=S)NC1=O	.	.	.	35	.
C[C@@H](O)C#Cc1ccc([C@@H]2[C@@H](CO)N3CCCCN(C(=O)Nc4ccccc4)C[C@H]23)cc1	.	.	.	.	.
